Assay outcomes (PubChem)
CD11b adhes enh: increases human CD11b/CD18 adhesion to fibrinogen; K562 CD11b/CD18 adhesion to fibrinogen, ATPlite luminescence; activation, % at 10 µM; hit rate 0.07% among 93,000;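 active means 10 µM primary screen giving 50% or more activity, confirmed by 40% or more on retest at that dose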
CYP2C19 inhib: human CYP2C19 inhibition; P33261; inhibition, % at 5 µM; AID 778; hit rate 21% among 96,000; CYP2C19 Supersomes, luciferin-H EGE luminescence, 30 min;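 active means CYP2C19 inhibition above a set limit at 5 µM in the primary screen, cut at about 50% in these data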;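 further: plate controls were negative control wells for no effect and 2.5 mM tranylcypromine positive control for full effect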
CYP2C9 inh: inhibitors of human CYP2C9; P11712; CYP2C9 Supersomes, luciferin-H conversion, luminescence; inhibition, % at 5 µM; hit rate 20% among 96,000;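 active means blocking of liver enzyme CYP2C9 beyond about 50% at 5 µM, limit read from the data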
Target sequence (P11712 whole entry, looked up): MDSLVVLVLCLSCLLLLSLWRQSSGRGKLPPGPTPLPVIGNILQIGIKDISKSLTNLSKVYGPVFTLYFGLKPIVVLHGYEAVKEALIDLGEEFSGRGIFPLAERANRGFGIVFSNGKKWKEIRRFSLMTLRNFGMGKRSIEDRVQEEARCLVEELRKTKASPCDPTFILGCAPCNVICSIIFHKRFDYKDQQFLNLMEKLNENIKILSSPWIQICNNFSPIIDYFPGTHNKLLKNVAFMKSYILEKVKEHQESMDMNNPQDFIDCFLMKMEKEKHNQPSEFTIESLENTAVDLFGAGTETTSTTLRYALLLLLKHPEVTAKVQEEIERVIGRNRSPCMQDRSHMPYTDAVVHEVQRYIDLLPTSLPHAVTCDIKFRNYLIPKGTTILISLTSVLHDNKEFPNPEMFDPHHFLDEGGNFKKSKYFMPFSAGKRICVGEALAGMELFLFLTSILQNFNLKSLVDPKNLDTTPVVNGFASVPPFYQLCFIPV
CYP2C19 act: cytochrome P450 2C19 (human) activation. 96,000 tested, under 10 active. AID 1025. recombinant CYP2C19, luciferin-H EGE luminescence; hits give high values; 0 = fully inhibited enzyme, 1 = untreated enzyme. activation factor at 5 µM;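 active means activation factor of at least 2 at 5 µM in the primary screen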;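 further: 0 = wells with 2.5 mM tranylcypromine and 1 = vehicle-only wells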
CYP2C9 act: increases human cytochrome P450 2C9 activity. P11712. recombinant CYP2C9, luciferin-H conversion, luminescence; hits give high values; factor 1 = untreated enzyme, 0 = blocked. activation factor at 5 µM. hit rate 1.4% among 96,000;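 active means activation factor of 2 or more for CYP2C9 at a 5 µM dose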;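 further: 0 = sulfaphenazole-blocked wells and 1 = vehicle-only wells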
Mac1 fbg inh: CD11b/CD18-fibrinogen binding inhibition; AID 1497; hit rate 0.54% among 93,000; inhibition, % at 10 µM; K562 CD11b/CD18 adhesion to fibrinogen, ATPlite luminescence; Mn2+ added to activate the integrin; P05107+P11215;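 active means primary inhibition of 50% or more at 10 µM, then 40% or more on retest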
The depositor's hits bear a star; nt = no result given. Sampled rows, rich in hits. Any-hit rate of the full collection: about 28%.

SMILES	CD11b adhes enh	CYP2C19 inhib	CYP2C9 inh	CYP2C19 act	CYP2C9 act	Mac1 fbg inh
COc1ccccc1N1CCN(C(=O)CN(c2cc(C)cc(C)c2)S(C)(=O)=O)CC1	-5	36	8	0.6	0.9	15
CN(c1ccccc1)S(=O)(=O)c1ccc(C(=O)NCC2CCCO2)cc1 (centres undefined)	-1	8	37	0.9	0.6	-4
COc1cccc(/C=N/NC(=O)c2c(-c3ccccc3)noc2C)c1	nt	50*	67*	0.5	0.3	nt
COc1ccc(C)cc1-n1nnnc1SCC(=O)NC(=O)NCc1ccco1	32	34	-10	0.7	1.1	-3
CCOC(=O)c1nnn(-c2nonc2N)c1COc1ccc(F)cc1	0	14	81*	0.9	0.2	-7
COc1ccc(CN(C)C2CCCCC2)c(C)c1C	0	76*	-2	0.2	1	-48
Cc1cc(N2CCC(C(=O)NC3CC3)CC2)nc(-c2ccccc2)n1	-5	37	6	0.6	0.9	-9
CC(C)(CO)NC(=O)CCCOc1ccc(Cl)cc1Cl	-1	55*	22	0.4	0.8	-6
CCC(C)NS(=O)(=O)c1ccc(OCC(=O)NCc2ccc3c(c2)OCO3)cc1 (centres undefined)	4	36	49	0.6	0.5	-18
COc1ccccc1-c1nnc(SCC(=O)NCc2c(C)c(Cl)cc(C(C)C)c2O)o1	-4	36	-201	0.6	3*	74
O=C(NCc1ccco1)C(c1cccnc1)N(C(=O)Cn1nnc2ccccc21)c1ccc(F)cc1 (centres undefined)	-3	12	2	0.9	1	-12
OC(CNCC1CCCO1)Cn1c2ccc(Cl)cc2c2cc(Cl)ccc21 (centres undefined)	nt	-6	-10	1.1	1.1	nt
Cc1csc(SCC(=O)c2cc(C)n(Cc3cccs3)c2C)n1	-8	84*	50*	0.2	0.5	93
CCOc1ccc(-n2c(SCC(=O)Nc3ccccc3C)n[nH]c2=O)cc1	2	20	-24	0.8	1.2	-19
CC(=O)Nc1ccc(C2Nc3ccccc3C(=O)N2C2CCCCC2)cc1 (centres undefined)	-6	47	84*	0.5	0.2	-2
N#C/C(=C\c1ccco1)C(=O)Nc1cccc2ncccc12	1	nt	nt	nt	nt	-2
CCNC(=O)COn1c(SCC(=O)NCC)nc2ccccc2c1=O	nt	24	16	0.8	0.8	nt
CCC(=O)Nc1cccc(-c2nnc(SCC(=O)c3ccccc3)n2C)c1	-1	41	10	0.6	0.9	-3
Cn1cccc1/C=C1\SC(=O)N(CC(=O)Nc2ccc(Cl)cc2)C1=O	nt	22	36	0.8	0.6	nt
O=C(NNc1c2ccccc2nc2ccccc12)c1ccc(O)cc1O	26	66*	71*	0.3	0.3	14
CCN(CC)S(=O)(=O)c1ccc(Cc2ncc(C(F)(F)F)cc2Cl)s1	-3	83*	59*	0.2	0.4	-12
CC(=O)NC1CC2CCCC(C1)N2S(=O)(=O)c1ccccc1 (centres undefined)	3	50*	-43	0.5	1.4	16
CCOc1ccc(OCC)c(NC(=O)C2CCCN(c3ncccn3)C2)c1 (centres undefined)	-1	60*	38	0.4	0.6	0
COc1ccc(C(=O)Nc2nc(-c3cccs3)cs2)cc1	-7	25	41	0.7	0.6	92
COC(=O)c1cn(NC(=O)C2COc3ccccc3O2)c(=O)c2ccccc12 (centres undefined)	nt	-14	14	1.1	0.9	nt
Cc1ccc(-n2ncc3c(=O)n(CC#N)cnc32)cc1C	-2	20	18	0.8	0.8	9
CCNC(=O)CSc1nnc(-c2cc(-c3ccc(Cl)cc3)nc3ccccc23)o1	4	nt	nt	nt	nt	2
Cn1cc(Br)c(C(=O)NNC(=O)c2cccc(Br)c2)n1	nt	-10	-87	1.1	1.9	nt
COCCCNC(=O)c1ccc(CS(=O)(=O)c2ccc(Br)cc2)o1	-1	18	41	0.8	0.6	0
O=C(CSc1ncnc2c1oc1ccccc12)Nc1cccc(F)c1	2	60*	76*	0.4	0.2	1
